Source: PubChem BioAssay (National Center for Advancing Translational Sciences (NCATS))
GCN5L2 inh: qHTS Assay for Inhibitors of GCN5L2 | GCN5L2 HAT assay, ThioGlo1 CoA-SH fluorescence | Potency, µM (doses to about 58.9 µM), for the others: at the highest dose activity change, negative = inhibition, most hits filed as inhibitors | 0.21% of 390,000 active; note: potency is the fitted concentration of half-maximal effect; % is set by controls: 0 for no effect and ±100 for the full control effect
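GCN5L2 (20 nM) in 50mM HEPES pH 7.5, 0.1mM EDTA, 0.01% Tween-20 preincubated 15 min with compounds at room temperature. Reaction started with H3(1-25) 75uM, acetyl-CoA 70uM, ThioGlo1 50uM; CoA-thiol fluorescence (Ex340/Em540) read at 0 and 20 min.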
PLK1 PBD inh: qHTS for Inhibitors of PLK1-PDB (polo-like kinase 1 - polo-box domain): Primary Screen. Potency, µM, inactives show max response, negative = inhibition, most hits filed as inhibitors. Plk1 PBD binding of FITC phosphopeptide, fluorescence polarization. Serine/threonine-protein kinase PLK1 (Homo sapiens), P53350. 2.8% of 360,000 active; note: potency is the fitted concentration of half-maximal effect; series mostly up to about 57 µM; % is set by controls: 0 for no effect and ±100 for the full control effect; nearly all actives have a fitted effect of over 65% in size
VDR inhibitor: Inhibitors of the vitamin D receptor (VDR): qHTS. Potency, µM, for the others: max response, negative = inhibition, most hits filed as inhibitors. 0.93% of 400,000 active. VDR-SRC2-3 peptide fluorescence polarization, 2 h. Vitamin D3 receptor (Homo sapiens), P11473; note: potency is the fitted concentration of half-maximal effect; % is set by controls: 0 for no effect and ±100 for the full control effect
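Reagent solutions, kept cold and dark, are dispensed first; compounds are then pinned in at 23 nl, plates briefly spun, and incubated 2 h at ambient temperature. Inhibition of VDR–SRC2-3 peptide binding is read by fluorescence polarization.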
Rango release inh: qHTS Assay for Inhibitors of RanGTP induced Rango (Ran-regulated importin-beta cargo) - Importin beta complex dissociation; Snurportin-1 (Homo sapiens) + GTP-binding nuclear protein Ran (Homo sapiens) + Importin …; 0.071% of 340,000 active; Biochemical FRET Rango-importin beta, RanGTP-induced dissociation; Potency, µM (highest dose often 46.1 µM), inactives show at the top dose activity change, negative = inhibition; AID 540253, 2011; calls by dose curve; note: potency is the fitted concentration of half-maximal effect; % of control where 0% means no effect; nearly all actives have a fitted effect of over 45% in size
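Compounds sat 5 min at room temperature with 0.1 uM Rango biosensor plus 0.25 uM importin beta, then FRET pre-read. RanGTP-RCC1 (0.6 uM Ran, 2mM GTP, 0.2 uM RCC1) added for 45 min, and the CFP/YFP post-read measured blocked complex dissociation.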
PI5P4Ka inh: qHTS for Inhibitors of phosphatidylinositol 5-phosphate 4-kinase (PI5P4K) | PI5P4Kalpha enzyme, ADP-Glo luminescence, 60 min; stronger effect = lower value | 1.2% of 330,000 active | Phosphatidylinositol 5-phosphate 4-kinase type-2 alpha (Homo sapiens), P48426 | max response, % | AID 652105, 2013; active = max response of -50% or lower; inconclusive = between -30% and -50%; inactive = -30% or higher; note: value at the top dose of about 77 µM; % is set by controls: 0 for no effect and ±100 for the full control effect
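Compounds were pin-transferred onto PI5P4Kalpha and substrate in HEPES pH 7.4 buffer with EGTA, CHAPS and 5% DMSO. ATP (5 microM final) started the reaction, which ran 60 minutes at room temperature before ADP-Glo detection.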
Rango-impB inh: qHTS Assay for Inhibitors of Rango (Ran-regulated importin-beta cargo) - Importin beta complex formation; Importin subunit beta-1 (Homo sapiens), Q14974; Rango CFP/YFP FRET sensor + importin beta, 45 min; Potency, µM (titrated, usually from 92.2 µM), inactives show at the highest dose inhibition of complex formation; 0.031% of 340,000 active; AID 540263, 2011; calls by dose curve;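 note: potency is the fitted concentration of half-maximal effect; 0% = DMSO wells and 100% = buffer wells lacking importin beta; nearly all actives have a fitted effect of over 15% in size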
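FRET biosensor (snurportin 1 IBB flanked by EYFP and cerulean), 50 nM, with compound 5 min, then 0.125 microM importin beta in PBS, 1 mM DTT, 0.02% Tween-20, 0.1% BSA. CFP/YFP ratio read after 45 min at room temperature; pre-read flags interference.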
An asterisk follows results filed as active; ? = inconclusive; nt = no result given. Rows were chosen to be rich in hits. Some 3.6% of all compounds tested hit in one or more screens of this group. Unless noted, calls come from the whole dose curve; as a rule, active = well fitted curve in the direction sought with a large enough effect; inconclusive = small, poorly fitted or top-dose-only effect, or another doubt; inactive = no such curve, though single readings can be large; an effect the other way counts as inactive or inconclusive.

SMILES	GCN5L2 inh	PLK1 PBD inh	VDR inhibitor	Rango release inh	PI5P4Ka inh	Rango-impB inh
NC(=O)COC(=O)c1ccc(Cl)c(S(=O)(=O)N2CCCCCC2)c1	-11%	-3%	-14%	-20%	-1	?
COCCNC(=O)c1ccc(-n2c(-c3ccccc3)cc3c2CCCCC3)cc1	-13%	nt	-2%	nt	nt	nt
CCCn1c(SCc2ccc(Cl)cc2)nc2c1c(=O)[nH]c(=O)n2C	-2%	21µM*	-22%	10%	-10	3%
CC(C)OC(=O)CSc1nnc(-c2ccc(C(C)(C)C)cc2)n1N	1%	21µM*	?	-6%	-29	5%
Cc1cccc(C)c1-n1ncc(C(=O)Nc2ccc3c(c2)OCCO3)c1C1CCN(C(=O)OC(C)(C)C)CC1	-17%	nt	4%	nt	nt	nt
CCOc1ccccc1CNCc1cccn1-c1nnc(N2CCN(c3ccccc3)CC2)s1	20%	nt	8%	nt	nt	nt
COc1cc(CNCCSc2nnnn2C)ccc1OCc1ccccc1C	-2%	nt	-10%	nt	nt	nt
O=S(=O)(NN1CCOCC1)c1cc(Cl)cc(Cl)c1O	-8%	15µM*	?	0%	4	0%
Nc1c(C(=O)O)sc2nc(-c3ccccc3)cc(-c3ccc(Cl)cc3)c12	-3%	?	-28%	-7%	-19	2%
CC(=O)OCCCNc1cc(Sc2ccc(C)cc2)c2nonc2c1[N+](=O)[O-]	43%	?	?	0%	-3	-1%
CSc1nc(N2CCN(CCO)CC2)c2sc3nc(-c4ccco4)c4c(c3c2n1)CCC4	-4%	nt	nt	nt	nt	nt
CCCCOc1cccc(C(=O)N(Cc2cccs2)c2ccc(OC)cc2)c1	-17%	nt	16%	nt	nt	nt
CSC1=NCCN1C(=O)c1ccc(S(=O)(=O)N(C)C)cc1	-14%	27µM*	-21%	-13%	3	-2%
COc1ccc(N)cc1S(=O)(=O)Nc1ccccc1Cl	-15%	-9%	-7%	13%	-2	5%
CN(C)C(=S)N=c1ssc(=S)n1Cc1ccccc1	nt	?	40µM*	-18%	3	1%
CCCCOC(=O)c1ccc(NS(=O)(=O)c2c(C)nc3scc(C)n3c2=O)cc1	-6%	nt	2%	nt	nt	nt
COc1ccc(Br)cc1C1CC(=O)N2CN(Cc3ccccc3)CSC2=C1C#N (stereo unspecified)	?	?	71µM*	-11%	?	-4%
O=C(/C=C/c1cccs1)NC1CCS(=O)(=O)C1 (stereo unspecified)	-2%	27µM*	89µM*	-4%	-2	-3%
CN(C)c1ccc(/C=N/NC(=O)c2nonc2N)cc1[N+](=O)[O-]	-8%	27µM*	-17%	6%	-6	3%
CCc1c(C)sc2c1CCN(Cc1cccc(F)c1)C2c1ccccc1 (stereo unspecified)	-3%	nt	2%	nt	nt	nt
CCCCn1cc(S(=O)(=O)c2ccc(CC)cc2)c(=O)c2cc(F)c(N3CCCC(C)C3)cc21 (stereo unspecified)	-15%	nt	8%	nt	nt	nt
O=C1Nc2ccccc2/C1=N\N=C\c1ccc(O)c(O)c1	-2%	-16%	29%	?	-56*	-1%
CCC(C)C(N)C(=O)NC(CC(N)=O)C(=O)NC(CC(C)C)C(=O)NC(CCCCN)C(=O)NC(C)C(=O)NC(CC(C)C)C(=O)NC(C)C(=O)NC(C)C(=O)NC(CC(C)C)C(=O)NC(C)C(=O)NC(CCCCN)C(=O)NC(CCCCN)C(=O)NC(C(=O)NC(CC(C)C)C(N)=O)C(C)CC (stereo unspecified)	-15%	nt	-17%	nt	nt	nt
